# Neddylation inh = blocks human cullin neddylation. calls only at 25 µM. TR-FRET cullin neddylation, biochemical. P61081+Q13564. 360,000 tested, 0.58% active; in the data active means inhibition above about 36%
# PKA-R1A act = PKA-R1A complex activation | activation, % at 11.4 µM | PKA-R1A dissociation, Cy5-IP20 fluorescence polarization; scaled: DMSO 0%, 113 µM cGMP 100% | P00514+P68181 | 340,000 tested, 0.083% active;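 active means percent activation above the mean of all tested compounds plus 3 SD, cut at about 19% in these data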;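 further: higher means more PKAc released from R1A so a rise in polarization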
# PolyA inh = blocks polyadenylation in yeast reporter cells. AID 1875. 300,000 tested, 0.02% active. activity score, % at 12 µM. S. cerevisiae SKY197-pL101 polyadenylation reporter, beta-gal luminescence; efflux-impaired pdr1/pdr3 knockout yeast; score 100 = 6 SD above DMSO;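 active means lowest replicate activity score at least 50, where 100 means six control SD above control mean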;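 further: yeast exposed to compound for 9 h at 30 °C; higher score means more reporter readthrough which indicates perturbed polyadenylation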
# PKA-R2B act = activates the human PKA-R2B holoenzyme complex; AID 504700; 340,000 tested, 0.079% active; P22694+P31323; activation, % at 11.4 µM; PKA-R2B holoenzyme dissociation, Cy5-IP20 fluorescence polarization; R2B truncated from residue 108, S112A mutant; 0% DMSO only, 100% 113 µM cGMP;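 active means activation above a cutoff set at the mean over all compounds plus 3 SD, cut at about 18% in these data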;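 further: higher means more holoenzyme dissociation and a rise in polarization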
# Target sequence (P31323 whole entry, looked up, other chains not shown, the tested form may be a part): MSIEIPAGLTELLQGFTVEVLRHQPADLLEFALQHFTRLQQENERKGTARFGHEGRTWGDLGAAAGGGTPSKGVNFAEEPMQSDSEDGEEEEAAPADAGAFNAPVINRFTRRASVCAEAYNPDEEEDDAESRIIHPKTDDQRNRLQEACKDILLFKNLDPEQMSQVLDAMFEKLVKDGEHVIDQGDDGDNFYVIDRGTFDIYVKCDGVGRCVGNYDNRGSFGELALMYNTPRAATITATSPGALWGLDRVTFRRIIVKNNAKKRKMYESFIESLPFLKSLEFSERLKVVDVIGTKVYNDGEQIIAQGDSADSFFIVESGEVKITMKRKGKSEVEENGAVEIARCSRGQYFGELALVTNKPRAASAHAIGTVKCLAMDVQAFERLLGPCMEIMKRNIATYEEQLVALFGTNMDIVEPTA
# R1A FP artifact = fluorescence polarization artifact in PKA-R1A activator counter-screen; activation, % at 11.4 µM; Cy5-IP20 peptide alone, fluorescence polarization artifact counterscreen; 280 tested, 7% active; shares compounds with PKA-R1A act;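 active means mean activation over triplicate runs exceeds the adjusted cutoff derived for the parent primary screen, cut at about 19% in these data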;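 further: no PKA protein present so any polarization rise reflects compound interference; 0% = tracer peptide mix alone and 100% = mix with added PKA catalytic subunit; higher means stronger polarization artifact and likely false positive in parent screen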
# PKA-R1A confirm = confirmation of PKA-R1A complex activators | 280 tested, 9% active | AID 504800 | activation, % at 11.4 µM | Cy5-IP20 fluorescence polarization, PKA-R1A holoenzyme dissociation | shares compounds with PKA-R1A act;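 active means mean activation over replicate wells exceeds the adjusted hit threshold taken from the earlier primary screen, cut at about 20% in these data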;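 further: 0% = holoenzyme mix with DMSO only and 100% = cGMP-activated control wells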
# Neddyl inh conf = cullin neddylation inhibition, confirmation; calls only at 25 µM; 1,800 tested, 13% active; shares compounds with Neddylation inh; TR-FRET cullin neddylation biochemical assay; in the data active means inhibition above about 40%;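 further: neddylation substrate is the cullin 1 ring ligase complex with SKP2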
# Starred values were filed as active, the others as inactive; i = inactive; / = not tested or not shown; + = active, no number. An excerpt weighted towards active compounds, which were near 0.72% of everything screened.
SMILES,Neddylation inh,PKA-R1A act,PolyA inh,PKA-R2B act,R1A FP artifact,PKA-R1A confirm,others
Fc1cccc(CO/N=C/c2c(-c3ccccc3)nc3ccc(Cl)cn23)c1,i,-5,-3,6,/,/,
COC(=O)/C=C1\OCc2cc(OC)c(OC)cc21,i,/,/,/,/,/,
O=C(Cn1nnc2c(cnn2-c2ccccc2)c1=O)N1CCN(c2ccccc2F)CC1,i,19*,-21,11,3,1,
Cc1cc(NCCO)nc(-n2nc(C)cc2C)n1,i,22*,3,8,-3,-1,
CNC(=O)COC(=O)c1ccc(OCC(=O)Nc2ccccc2OC)c(OC)c1,i,22*,5,1,-3,1,
O=C(O)CSc1cccc[n+]1[O-],i,-2,6,-2,/,/,
Nc1ccc2nc(-c3ccccn3)[nH]c2c1,i,-6,10,-13,/,/,
O=C1c2ccccc2C(c2nnnn2-c2ccc3c(c2)OCCO3)N1Cc1ccc(F)cc1 (stereo not given),i,/,/,/,/,/,
Cc1c(C(=O)N2CCCCCC2)c(S(=O)(=O)Nc2cccc(F)c2)c(C)n1C,i,-4,-21,-2,/,/,
Nc1ncnc2c1ncn2[C@@H]1O[C@H](CNS(=O)(=O)C2CC2)[C@@H](O)[C@H]1O,i,-3,/,2,/,/,
CCOc1ccc(N=Cc2ccc([N+](=O)[O-])cc2)c(O)c1,i,21*,/,-9,1,5,
COc1ccc(C)cc1NC(=O)CSc1nnc(CC(=O)Nc2cccc(C(F)(F)F)c2)n1C,i,23*,26,-5,5,-1,
CSc1ncccc1C(=O)OCC(=O)NC1CC1,i,20*,/,8,4,3,
COc1ccc(/C=N/NC(=O)c2ccc(-c3ccccc3)cc2)cc1O,i,-1,0,-21,/,/,
C[C@H]1CN([C@@H](C)CO)S(=O)(=O)c2ccc(Br)cc2O[C@@H]1CN(C)C(=O)CCN1CCCCC1,i,-3,/,-7,/,/,
CCOC(=O)Cn1nc(/C=C/c2ccc(C)cc2)ccc1=O,/,-6,-5,0,/,/,
O=C(N/N=C/c1ccc(O)c(Br)c1)c1cc2c(ccc3ccccc32)o1,/,-6,/,-6,/,/,
O=C(CSCc1ccccc1)N1CCN(c2ccccc2)CC1,i,19*,-9,0,1,2,
Cc1coc2c(C)c3oc(=O)c(CCC(=O)NCc4ccccn4)c(C)c3cc12,/,20*,-13,-10,2,1,
COc1ccccc1N=Nc1c(C)n[nH]c1C,i,19*,-16,-5,-1,1,
O=C(O)c1ccc2cccnc2n1,i,20*,1,2,5,2,
COc1ccc(-c2nn(C)c3sc(C(=O)NCCN(C)C)cc23)cc1OC,i,6,-5,0,/,/,
COc1ccc2ccc3c(c2c1)N=CC1(O3)N(C)c2ccccc2C1(C)C (stereo not given),+,-3,21,4,/,/,
O=S(=O)(Nc1nc2ccccc2nc1N1CCc2ccccc2C1)c1ccc(Cl)cc1,i,-6,-4,-2,/,/,
NC(=O)C1CCN(C(=O)COc2ccc3c4c(c(=O)oc3c2)CCCC4)CC1,/,-4,-5,-1,/,/,
SMILES,Neddylation inh,PKA-R1A act,PolyA inh,PKA-R2B act,R1A FP artifact,PKA-R1A confirm,others
COc1ccc(-c2nn(-c3ccccc3)cc2CNCc2cccnc2)c(F)c1,i,-5,16,1,/,/,
Cc1cc(C)n2nc(SCC(=O)c3ccc[nH]3)nc2n1,i,22*,-9,-2,5,2,
COc1ccc(-c2noc(CCC(=O)NCCc3ccccc3)n2)cc1OC,i,19*,-7,2,-1,2,
Cc1ccc(-c2nn(-c3ccccc3)cc2C2CC(c3cccs3)=NN2C(=O)CCCC(=O)O)cc1 (stereo not given),/,8,1,-6,/,/,
Brc1ccccc1CN1CCC(N2CCCCC2)CC1,i,21*,-8,9,5,6,
CC1C(=O)N(Cc2cn(CCC3OCCO3)nn2)CCS(=O)(=O)N1Cc1ccc(-c2ccc(F)cc2)cc1 (stereo not given),i,20*,/,-13,2,2,
C/C(=N\NC(=O)c1nnn(-c2nonc2N)c1CN1CCCCCC1)c1ccc(Br)cc1,i,-14,2,3,/,/,
Cc1ccc(NC(=O)c2cncc(Br)c2)c([N+](=O)[O-])c1,i,23*,-9,7,3,4,
CCCC(=O)Nc1nnc(SCC(=O)N2CCCCC2)s1,i,19*,-4,1,-1,-1,
Clc1ccc(-c2nnc(-c3ccccc3)o2)cn1,i,3,9,-2,/,/,
COc1ccc(NC(=O)Cn2nnc(-c3ccccc3NC(=O)c3ccco3)n2)cc1,/,20*,5,8,2,6,
CC(C)OCCCn1c(NN)nc2ccccc2c1=O,i,-10,-8,1,/,/,
COCCCNC(=O)CCn1c(=O)c2ccccc2n(Cc2cccc([N+](=O)[O-])c2)c1=O,i,-10,-1,-6,/,/,
CCc1ccc(S(=O)(=O)N2CCCC(N3CCN(c4ccc(OC)cc4)CC3)C2)cc1 (stereo not given),i,1,-4,3,/,/,
COCCn1nnnc1C(C(C)C)N(Cc1ccccc1)Cc1cc2cc(OC)ccc2[nH]c1=O (stereo not given),/,-6,/,9,/,/,
CCN(CC)Cc1c(C)[nH]c2ccc(NC(C)=O)cc2c1=O,i,-2,/,-4,/,/,
Cc1ccc(S(=O)(=O)NC2CC(C)(C)NC(C)(C)C2)cc1C,i,19*,12,-2,1,5,
O=C1C2C3C=CC(C3)C2C(=O)N1CCC(=O)N1CCc2ccccc21 (stereo not given),i,23*,23,-7,2,4,
CC(NC(=O)CSc1nc2c(c(C(F)(F)F)n1)CCc1ccccc1-2)c1ccccc1 (stereo not given),i,19*,-15,-5,6,3,
COc1ccccc1CNC(=O)C(C)NS(=O)(=O)c1ccccc1 (stereo not given),i,19*,1,5,1,0,
CCOc1ccc(-c2nnc3n2N=C(c2ccc(OC)cc2)CS3)cc1,i,20*,-4,-5,-1,1,
